Results as given in ChEMBL document CHEMBL4513146, “CO-ADD screening of Karazin Kharkiv National University (Ukraine) compounds”.
Measured potencies and affinities stand elsewhere.

Key:
Klebsiella pneumoniae = conditions: Concentration 32 ug.mL-1;; ASSAY_TEST Inhibition of Bacterial Growth; detection method Absorption (OD600); MEDIA CAMHB; plate type 384well; NBS; CORNING #3640; time 18 hr
Candida albicans = conditions: Concentration 32 ug.mL-1; ASSAY_TEST Inhibition of Fungal Growth; detection method Absorption (OD530)
Cryptococcus neoformans = conditions: Concentration 32 ug.mL-1; ASSAY_TEST Inhibition of Fungal Growth; detection method Resazurin; Absorption (OD600-OD570); plate type 384well; NBS; CORNING #3640

SMILES	Inhibition (Klebsiella pneumoniae)	Inhibition (Candida albicans)	Inhibition (Cryptococcus neoformans)
COc1ccccc1CNC(=O)Cn1nc2c(N3CCC(C)CC3)nccn2c1=O	13.15%	4.39%	-8.45%
COc1ccc(NC(=O)Cn2nc3c(Oc4ccccc4)nccn3c2=O)cc1	8.21%	3.81%	-6.99%
Cc1nnc2ccc(S(=O)(=O)N(Cc3cccc(F)c3)c3cccc(F)c3)cn12	2.6%	1.95%	-8.19%
Cc1ccc(NC(=O)c2ccc3nnc(SCC(=O)Nc4ccc(F)cc4)n3c2)cc1	0.72%	4.31%	-5.93%
O=C(Cn1nc2c(SC3CCCCC3)nccn2c1=O)Nc1ccccc1Br	3.34%	3.41%	-1.71%
COc1ccc(-c2cc3c4nnc(CCC(=O)NCc5ccc(OC)cc5OC)n4ccn3n2)cc1	15.27%	2.37%	-17.34%
C=Cc1ccc(CN(c2ccc(F)cc2)S(=O)(=O)c2ccc3nnc(C)n3c2)cc1	5.5%	1.83%	-7.48%
CCOc1ccccc1NC(=O)Cn1nc2c(Sc3ccccc3)nccn2c1=O	3.54%	-0.33%	-18.53%
COc1cccc(CNC(=O)CSc2nnc3c4cc(-c5cc(C)ccc5C)nn4ccn23)c1OC	10.97%	2.62%	-25.27%
O=C(Cn1nc2ccc(SCc3ccc(Cl)cc3)nn2c1=O)NCc1ccccc1	6.87%	25.95%	-17.55%
CCOc1ccc(NC(=O)Cn2c(=O)c3nnc(C(C)C)n3c3ccccc32)cc1	4.3%	1.75%	-9.3%
CCOc1ccc(-n2ccn3c(=O)n(CC(=O)Nc4ccc(Br)cc4)nc3c2=O)cc1	8.93%	2.12%	-3.26%
COc1ccc(-n2ccn3c(=O)n(Cc4cc(C)ccc4C)nc3c2=O)cc1Cl	9.01%	1.96%	-5.13%
CCC(Sc1nnc2c(=O)n(-c3ccccc3)ccn12)C(=O)Nc1ccc(OC)cc1OC (stereo not given)	9.44%	2.91%	-10.74%
CCOC(=O)c1ccc(NC(=O)Cn2nc3c4cc(-c5ccc(C)c(C)c5)nn4ccn3c2=O)cc1	1.25%	1.14%	-10.15%
CCCCn1c(=O)c2sccc2n2c(CCC(=O)NC(C)C34CC5CC(CC(C5)C3)C4)nnc12 (stereo not given)	12.08%	-2.51%	-27.66%
O=c1n(Cc2nc(-c3ccc(Br)cc3)no2)nc2ccc(-c3ccccc3)nn12	7.97%	1.04%	-15.1%
COc1cc(NC(=O)Cn2nc3ccc(SC4CCCCC4)nn3c2=O)cc(OC)c1	6.28%	4.08%	-40.43%
COc1cc(OC)c(NC(=O)Cn2nc3c(Oc4cccc(C)c4C)nccn3c2=O)cc1Cl	8.97%	0.16%	-9.4%
Cc1ccc(Sc2nccn3c(=O)n(CC(=O)Nc4ccc(Br)cc4C)nc23)c(C)c1	-0.35%	-0.15%	-17.66%

SMILES	Inhibition (Klebsiella pneumoniae)	Inhibition (Candida albicans)	Inhibition (Cryptococcus neoformans)
Cc1cccc(NC(=O)CSc2nnc3ccc(C(=O)Nc4cccc(F)c4)cn23)c1C	-0.74%	4.11%	-4.88%
O=c1c2sccc2n2c(=O)n(Cc3ccccc3F)nc2n1CCc1ccccc1	8.76%	0.77%	-30.71%
COc1cccc(-n2ccn3c(SCC(=O)NC(C)C)nnc3c2=O)c1	10.83%	1.96%	-12.8%
Cc1cc2nn(CC(=O)Nc3cc(F)cc(F)c3)c(=O)n2c(Nc2ccc(F)c(C)c2)n1	18.09%	3.34%	-11.58%
COC(=O)c1ccc(CN(c2cccc(F)c2)S(=O)(=O)c2ccc3nncn3c2)o1	8.3%	2.51%	-7.35%
Cc1ccc(-c2ccc3nn(CC(=O)Nc4c(C)cccc4C)c(=O)n3n2)cc1C	-0.65%	-0.71%	-7.01%
CSc1cccc(NC(=O)Cn2nc3c(N4CCCC(C)C4)nccn3c2=O)c1 (stereo not given)	8.54%	6.43%	-37.15%
CCc1ccc(N(Cc2ccccc2Cl)S(=O)(=O)c2cccn3c(C)nnc23)cc1	4.84%	5.69%	-4.25%
CCN(CCCNC(=O)CCc1nnc2ccc(-c3ccccc3)nn12)c1ccccc1	9.95%	3.75%	-0.38%
O=S(=O)(c1ccc2nncn2c1)N(Cc1cccc(Cl)c1)c1ccc2c(c1)OCO2	8.88%	1.66%	-13.77%
Cc1ccc2c(c1)N(C(=O)Cn1nc3ccc(SCc4ccc(Cl)cc4)nn3c1=O)CCO2	7.49%	29.58%	-22.86%
COc1ccc(CCn2c(=O)c3sccc3n3c(=O)n(Cc4c(F)cccc4Cl)nc23)cc1OC	4.92%	-1.61%	-23.43%
CCOc1ccccc1NC(=O)Cn1nc2c(Sc3ccc(C)cc3C)nccn2c1=O	5.52%	-0.73%	-9.54%
COc1ccc(NC(=O)Cn2nc3c4cc(-c5ccc(Cl)cc5)nn4ccn3c2=O)c(OC)c1	16.21%	1.15%	-23.56%
COc1cccc(Sc2nc3ccccc3n3c(=O)n(CC(=O)Nc4ccc(C)c(C)c4)nc23)c1	5.05%	20.61%	-4.85%
CC(C)NC(=O)CCn1c(=O)c2ccccc2n2c(=O)n(CC#N)nc12	10.9%	0.91%	-13.64%
COC(=O)c1ccc(NC(=O)Cn2nc3c4sc(N5CCCC5)nc4ncn3c2=O)cc1	-7.74%	1.38%	-4.89%
O=C1CCCN1c1ccc(Cn2nc3ccc(-c4ccccc4)nn3c2=O)cc1	10.51%	-0.02%	-12.26%
COc1ccc(-c2cc3c4nn(CC(=O)Nc5ccc6c(c5)OCO6)c(=O)n4ccn3n2)cc1	2.73%	15.19%	-14.04%
COc1ccccc1N1CCN(C(=O)Cn2nc3ccc(-c4ccccc4)nn3c2=O)CC1	2.09%	1.1%	-5.13%

SMILES	Inhibition (Klebsiella pneumoniae)	Inhibition (Candida albicans)	Inhibition (Cryptococcus neoformans)
CCc1nnc2c(SCC(=O)Nc3ccc(Cl)cc3)nc3ccccc3n12	3.4%	9.64%	-3.51%
COc1ccc(-c2cc3c4nn(CC(=O)Nc5ccc(C)c(C)c5)c(=O)n4ccn3n2)cc1	5.79%	-0.09%	-15.38%
Cc1ccc(-c2cc3c4nn(CC(=O)NC5CCCC5)c(=O)n4ccn3n2)cc1C	3.15%	6.8%	-13.73%
CCCCc1ccc(NC(=O)CSc2nc3ccccc3n3c(C(C)C)nnc23)cc1	2.68%	2.13%	-2.44%
N#Cc1cccc(NC(=O)CSc2nnc3c4cc(-c5ccccc5)nn4ccn23)c1	9.61%	7.44%	-14.96%
COc1ccccc1NC(=O)Cn1nc2c3cc(-c4ccc(C)c(C)c4)nn3ccn2c1=O	17.54%	-1.16%	-22.56%
Cc1cc(C)cc(Nc2nc(C)cc3nn(CC(=O)NC4CCCC4)c(=O)n23)c1	17.93%	3.67%	-8.76%
O=C(CSc1nnc2c(=O)n(-c3ccc(Br)cc3)ccn12)Nc1cc(F)ccc1F	10.57%	7.34%	-16.33%
Cc1ccc(NC(=O)Cn2nc3c(Oc4ccccc4C)nccn3c2=O)cc1F	11.18%	-0.61%	-11.02%
Cc1cccc(CN(c2ccc(F)cc2)S(=O)(=O)c2ccc3nnc(C)n3c2)c1	6.15%	1.93%	-4.65%
Cc1cc2nn(CC(=O)Nc3cc(F)ccc3C)c(=O)n2c(Nc2ccc(F)cc2)n1	8.72%	0.87%	-4.58%
CCCN(C)c1nccn2c(=O)n(CC(=O)Nc3cccc(C(C)=O)c3)nc12	4.82%	2.07%	-8.37%
COc1ccc(NC(=O)Cn2nc3c4cc(-c5ccc(C)cc5)nn4ccn3c2=O)cc1Cl	-5.12%	9.96%	-15.26%
Cc1cccc(CN(c2cccc(Cl)c2)S(=O)(=O)c2cccn3c(C)nnc23)c1	-0.09%	1.52%	-9.64%
Cc1c(Cl)cccc1NC(=O)Cn1nc2c(N3CCOCC3)nc3ccccc3n2c1=O	9.14%	0.17%	-24%
Cc1ccc(F)cc1NC(=O)CSc1nc2ccccc2n2c(C)nnc12	10%	1.14%	-19.09%
O=C(Cn1nc2c3sccc3ncn2c1=O)Nc1ccc2c(c1)OCO2	-3.23%	1.42%	-18.53%
CCCCn1c(=O)c2sccc2n2c(CCC(=O)Nc3ccc(OC(F)(F)F)cc3)nnc12	7.36%	-0.1%	-18.58%
Cc1nc(-c2ccccn2)cc2nn(CC(=O)Nc3ccccc3C(F)(F)F)c(=O)n12	3.31%	0.65%	-8.99%
COc1ccc(Cl)cc1NC(=O)CSc1nnc2c(=O)n(-c3ccccc3)ccn12	11.41%	3.46%	-20.14%
